Activity calls are given as the source filed them. Unless noted, the rule behind the calls is not given here.
What was measured:
[1] = resazurin metabolic signal in HepG2 cells – cell-based, resazurin fluorescence, 24 h, PK04 Diversity Set, profiling panel (AID 1172); conditions: HepG2 viability, higher = more signal; note: test concentration not given here
[2] = budding yeast growth changes without added modifier – OD600, strain BY4716, 24 h, basal condition, primary screen (AID 1173); conditions: S. cerevisiae BY4716 growth, OD600, 24 h; higher = more signal, called active from +8 up or from −8 down
[3] = viability profiling in MM1S myeloma cells – cell-based, resazurin fluorescence, basal, 24 h, PK04 Diversity Set, profiling panel (AID 1174); conditions: higher = more signal, called active from +8 up or from −8 down;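 note: MM1S multiple myeloma cell line; test concentration not given here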
[4] = target: Dihydroorotate dehydrogenase (quinone), mitochondrial (Plasmodium falciparum (isolate 3D7)) (UniProt Q08210); test: inhibition of P. falciparum DHODH – biochemical, C-terminal His tag, absorbance 600 nm, primary screen (AID 1175); conditions: PfDHODH enzyme, DCIP absorbance 600 nm; higher = more signal, called active from +8 up or from −8 down;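 note: recombinant parasite enzyme with a five histidine tag at its C terminus; test concentration not given here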
[5] = inhibition of PAO1 biofilm formation – strain PAO1, LB-PBS medium, absorbance 600 nm, primary screen (AID 1176); note: test concentration not given here; conditions: P. aeruginosa PAO1 growth/biofilm, A600, 12 h; higher = more signal
[6] = growth modulation of vineyard yeast isolate – strain RM11-1a, OD600, basal, 24 h, primary screen (AID 1177);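 note: cultures grown under basal conditions with no added stressor; test concentration not given here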; conditions: S. cerevisiae RM11-1a growth, OD600, 24 h; higher = more signal, called active from +8 up or from −8 down
[7] = growth of efflux-deficient E. coli DRC39 – strain DRC39, OD650, 24 h, E. coli filamentation inducers, primary screen (AID 1178);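 note: growth measured as culture turbidity by optical density at 650 nm; test concentration not given here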; conditions: E. coli DRC39 acrAB, higher = more signal, called active from +8 up or from −8 down
[8] = growth of efflux-deficient E. coli DRC39 – strain DRC39, OD650, 48 h, E. coli filamentation inducers, primary screen (AID 1179);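 note: screen aims at cell division blockers that make cells filament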; conditions: E. coli DRC39 delta-acrAB growth, higher = more signal, called active from +8 up or from −8 down
[9] = viability profiling in RPMI8226 myeloma cells – cell-based, resazurin fluorescence, basal, 24 h, PK04 Diversity Set, profiling panel (AID 1180); conditions: higher = more signal;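 note: RPMI8826 multiple myeloma cell line at 5000 cells per well; test concentration not given here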
[10] = target: E3 ubiquitin-protein ligase XIAP (Homo sapiens) (UniProt P98170); test: small molecules binding XIAP protein – biophysical, small-molecule microarray, fluorescence 635 nm, primary screen (AID 1181); conditions: higher = more signal;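 note: score merges 667 nm emission and signal to noise over triplicate slides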
E3 ubiquitin-protein ligase XIAP (Homo sapiens), sequence (P98170 whole entry, looked up): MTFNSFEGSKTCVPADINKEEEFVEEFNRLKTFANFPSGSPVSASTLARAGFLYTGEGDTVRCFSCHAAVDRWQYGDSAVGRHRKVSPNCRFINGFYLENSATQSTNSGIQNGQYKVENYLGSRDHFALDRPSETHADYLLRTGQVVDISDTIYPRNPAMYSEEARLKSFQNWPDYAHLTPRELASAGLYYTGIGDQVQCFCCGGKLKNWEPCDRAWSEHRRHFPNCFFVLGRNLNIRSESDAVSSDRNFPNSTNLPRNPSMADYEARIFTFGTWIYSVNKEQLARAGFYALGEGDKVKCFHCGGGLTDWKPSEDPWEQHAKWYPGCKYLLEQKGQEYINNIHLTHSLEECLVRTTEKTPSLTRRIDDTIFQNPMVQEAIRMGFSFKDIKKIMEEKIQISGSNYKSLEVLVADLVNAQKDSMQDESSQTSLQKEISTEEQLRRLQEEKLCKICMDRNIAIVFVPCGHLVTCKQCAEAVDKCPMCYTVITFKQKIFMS

Dihydroorotate dehydrogenase (quinone), mitochondrial (Plasmodium falciparum (isolate 3D7)), sequence (Q08210 whole entry, looked up): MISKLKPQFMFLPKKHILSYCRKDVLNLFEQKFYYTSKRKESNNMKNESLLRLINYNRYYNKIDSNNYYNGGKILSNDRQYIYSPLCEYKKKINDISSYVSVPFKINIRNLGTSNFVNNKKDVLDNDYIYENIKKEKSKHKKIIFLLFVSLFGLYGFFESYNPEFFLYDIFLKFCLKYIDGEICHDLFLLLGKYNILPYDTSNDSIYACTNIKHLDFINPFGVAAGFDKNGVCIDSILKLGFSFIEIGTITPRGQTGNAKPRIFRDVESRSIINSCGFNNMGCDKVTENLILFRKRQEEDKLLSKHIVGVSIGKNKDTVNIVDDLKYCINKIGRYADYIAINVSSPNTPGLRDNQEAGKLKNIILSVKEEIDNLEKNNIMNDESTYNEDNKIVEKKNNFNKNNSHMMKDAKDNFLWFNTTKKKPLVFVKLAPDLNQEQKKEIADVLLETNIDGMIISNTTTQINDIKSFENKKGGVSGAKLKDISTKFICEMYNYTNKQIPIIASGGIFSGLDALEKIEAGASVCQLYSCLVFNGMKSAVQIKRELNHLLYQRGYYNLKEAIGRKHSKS

Compound | z-score [1] | z-score [2] | z-score [3] | composite z-score [4] | z-score [5] | z-score [6] | z-score [7] | z-score [8] | z-score [9] | composite z-score [10]
CC(C)C(O)C1C=CC2C(=O)N(c3ccccc3)C(=O)C2N1Nc1ccccc1 (stereo not given) | -0.196 | -2.05 (inactive) | -0.302 (inactive) | -0.85 (inactive) | 0.835 (inactive) | 0.334 (inactive) | 0.562 (inactive) | 0.376 (inactive) | -0.825 | 0.123
Cc1ccc(S[C@]2(C(=O)O)CC(=O)N(C3CCCCC3)[C@@H]2c2ccc(CO)cc2I)cc1 | 0.465 | -1.67 (inactive) | -0.353 (inactive) | -0.664 (inactive) | -0.137 (inactive) | -0.92 (inactive) | 0.475 (inactive) | 0.0129 (inactive) | -0.74 | -0.0525
CC(C)[Si](C#C[Si](C(C)C)(C(C)C)C(C)C)(O[C@H](c1ccccc1)c1cn(Cc2ccccc2)nn1)C(C)C | 0.918 | 1.6 (inactive) | 0.869 (inactive) | 0.367 (inactive) | 0.0885 (inactive) | 1.14 (inactive) | -0.177 (inactive) | 0.662 (inactive) | 1.43 | 0.0368
COc1cc(C(O)C2C=CC3C(=O)N(C)C(=O)C3N2Nc2ccccc2)cc(OC)c1OC (stereo not given) | -0.237 | -2.86 (inactive) | 0.162 (inactive) | 0.377 (inactive) | 0.586 (inactive) | 0.155 (inactive) | -0.654 (inactive) | -0.852 (inactive) | -0.0998 | 0.14
CCCCN1CC=CC23O[C@@H]4/C=C\CCC(C)OC(=O)C4[C@H]2C(=O)N(CCCO)[C@@H]3C1=O (stereo not given in full) | 0.0917 | 1.04 (inactive) | 0.0853 (inactive) | -0.0558 (inactive) | -0.112 (inactive) | 0.487 (inactive) | 0.0475 (inactive) | -0.154 (inactive) | 0.79 | -0.267
Cc1ccc(S[C@]2(C(=O)NCC(F)(F)F)CC(=O)N(Cc3cc(C(F)(F)F)cc(C(F)(F)F)c3)[C@@H]2c2ccc(CO)cc2)cc1 | -0.686 | 0.438 (inactive) | -0.266 (inactive) | -13.9 (active) | 0.214 (inactive) | -0.145 (inactive) | -0.362 (inactive) | -0.615 (inactive) | -0.445 | -0.241
COCCOC(=O)N1C(=O)[C@@]2(c3cc(C#CCCO)ccc31)[C@H](C(=O)Nc1nc3ccccc3s1)[C@H]1C(=O)O[C@H](c3ccccc3)[C@H](c3ccccc3)N1[C@@H]2c1ccc(O)cc1 | -0.0461 | 1.26 (inactive) | -0.159 (inactive) | 1.35 (inactive) | 0.325 (inactive) | 1.52 (inactive) | -0.356 (inactive) | -1.07 (inactive) | -0.358 | -0.105
C=C(COC)/C(=C/C[C@H](OC(=O)c1ccncc1)c1ccccc1OCCO)c1cc(C(=O)OC)ccc1OC | -0.418 | -0.0515 (inactive) | -2.16 (inactive) | -2.32 (inactive) | 0.367 (inactive) | -0.567 (inactive) | -1.31 (inactive) | -1.21 (inactive) | -1.58 | -0.157
C=CCOC(=O)[C@@H]1[C@H]2C(=O)O[C@H](c3ccccc3)[C@H](c3ccccc3)N2[C@H](c2ccc(OCCOC(=O)[C@@H]3C[C@@H]4C(=O)N[C@@H](CCCC[N+](C)(C)C)C(=O)N4[C@@H]3c3ccc(O)cc3)cc2)[C@@]12C(=O)Nc1ccc(I)cc12 | 0.945 | -0.398 (inactive) | -0.596 (inactive) | -2.02 (inactive) | 0.379 (inactive) | 1.39 (inactive) | -0.507 (inactive) | -0.809 (inactive) | -0.0426 | -0.124
CC1=C2[C@@H](CCc3ccccc3)OB(O)C[C@@H]2[C@@H]2C(=O)N(C)C(=O)[C@@H]2C1 | 0.157 | -2.36 (inactive) | -0.313 (inactive) | -0.628 (inactive) | 0.212 (inactive) | 0.154 (inactive) | 0.672 (inactive) | 0.561 (inactive) | -0.265 | -0.239
CCOC(=O)C[C@H]1[C@H](OC(=O)c2ccc(C(=O)c3ccccc3)cc2)[C@@H](NC(=O)c2ccc(-c3ccccc3)cc2)c2cc(OCCCO)ccc2N1C(=O)Cc1ccc(OC)cc1 | 0.247 | 0.401 (inactive) | -0.176 (inactive) | 0.25 (inactive) | -0.358 (inactive) | 0.225 (inactive) | -0.224 (inactive) | 0.424 (inactive) | -0.0952 | -0.0994
O=C1O[C@H](c2ccccc2)[C@H](c2ccccc2)N2[C@H]1[C@@H](C(=O)O)[C@]1(C(=O)Nc3ccc(C#CCCO)cc31)[C@H]2c1ccccc1OCCO | -0.732 | -0.498 (inactive) | 0.716 (inactive) | -0.408 (inactive) | 0.573 (inactive) | 0.626 (inactive) | -0.88 (inactive) | -1.22 (inactive) | 1.5 | 0.177
CCOC(=O)C1=C[C@@H](C(C)C)N(S(=O)(=O)c2ccc(C)cc2)[C@H]1c1ccc(C(F)(F)F)cc1 | -0.698 | 2.42 (inactive) | -0.267 (inactive) | 0.919 (inactive) | -0.0322 (inactive) | 2.24 (inactive) | -0.227 (inactive) | -0.442 (inactive) | -1.58 | 0.109
COc1ccc([Si](C)(C)[C@H]2[C@H](CC(=O)N3CCC[C@H]3CO)O[C@@]3(C(=O)N(Cc4ccc(N5CCOC5=O)cc4)c4ccccc43)[C@@H]2C)cc1 | -0.0717 | 0.686 (inactive) | -0.255 (inactive) | -2.97 (inactive) | 0.189 (inactive) | 1.35 (inactive) | 0.0286 (inactive) | -0.16 (inactive) | -0.404 | -0.0356
O=C(c1ccccc1)N1C(=O)[C@]2(Cc3ccccc31)N=C(c1ccc(OCCCO)cc1)O[C@@H]2c1ccccc1 | -2.28 | 0.964 (inactive) | -5.95 (inactive) | 0.934 (inactive) | 1.82 (inactive) | 2.14 (inactive) | -0.18 (inactive) | -1.01 (inactive) | -5.46 | 0.233
C=CCNC(=O)[C@@H]1[C@H]2C(=O)O[C@H](c3ccccc3)[C@H](c3ccccc3)N2[C@H](c2ccc(O)cc2)[C@@]12C(=O)N(C(=O)OCCOC)c1ccc(C#CC3=CCCCC3)cc12 | -0.411 | 0.0346 (inactive) | -0.279 (inactive) | 0.235 (inactive) | 1.26 (inactive) | 0.891 (inactive) | -0.713 (inactive) | -0.277 (inactive) | -1.09 | -0.0056
O=C(NCCN1CCOCC1)[C@@H]1c2ccccc2C(=O)N(Cc2ccccc2Cl)[C@H]1c1ccc(CO)cc1 | -0.0211 | 0.199 (inactive) | -1.21 (inactive) | -0.0473 (inactive) | 0.0993 (inactive) | 0.593 (inactive) | 0.447 (inactive) | 0.865 (inactive) | -0.831 | 0.0178
COc1cc(NN2C(C(O)c3cc(OC)c(OC)c(OC)c3)C=CC3C(=O)N(C)C(=O)C32)cc(OC)c1OC (stereo not given) | -0.177 | 0.712 (inactive) | -0.464 (inactive) | -1.27 (inactive) | 0.366 (inactive) | 0.276 (inactive) | -0.0468 (inactive) | 0.179 (inactive) | -0.97 | -0.144
CCN(CC)c1ccc(N2CC=CC34O[C@@H]5/C=C\CCCOC(=O)C5[C@H]3C(=O)N(C(C)CO)[C@@H]4C2=O)cc1 (stereo not given in full) | 0.242 | -0.566 (inactive) | 0.516 (inactive) | -2.25 (inactive) | -0.14 (inactive) | -0.355 (inactive) | 1.9 (inactive) | 1.92 (inactive) | 0.778 | 0.115
CCCCC[C@H]1OC[C@@]23C=C(Br)[C@@H](CC12)[C@@]1(CO1)C3=O (stereo not given in full) | 0.213 | -8.43 (active) | -0.586 (inactive) | -0.23 (inactive) | 0.248 (inactive) | -0.984 (inactive) | -0.662 (inactive) | -0.666 (inactive) | -0.0702 | 0.144
[N-]=[N+]=Nc1ccccc1C[C@@]1(C(=O)NCCN2CCOCC2)N=C(c2ccc(OCCCO)cc2)O[C@@H]1c1ccccc1N=[N+]=[N-] | -1.02 | -3.4 (inactive) | -2.12 (inactive) | 0.322 (inactive) | -0.124 (inactive) | 0.26 (inactive) | -0.229 (inactive) | -1.02 (inactive) | -2.02 | 0.17
C=CCC(OC(C)=O)[C@@H]1[C@@H](N(Cc2cccc3ccccc23)C(=O)Cc2ccc(F)cc2)c2cc(OCCCO)ccc2N1C(=O)c1ccc2ccccc2c1 (stereo not given in full) | 0.921 | 0.274 (inactive) | 0.697 (inactive) | 0.339 (inactive) | -0.0057 (inactive) | 0.036 (inactive) | 0.655 (inactive) | 0.83 (inactive) | 0.276 | 0.34

— PubChem BioAssay
